Activity calls are given as the source filed them. Unless noted, the rule behind the calls is not given here.

The nature of assay [1]: HepG2 liver cancer cell viability effects, profiling panel, resazurin fluorescence, 24 h, PK04 Diversity Set (AID 1172). Note: test concentration not given here. The conditions noted are these: higher = more signal. (In general: Resazurin is reduced to fluorescent resorufin, in cell work by metabolically active cells.)
A short description of assay [2]: basal S. cerevisiae growth modulation, no modifier, primary screen, OD600, strain BY4716, 24 h, basal condition (AID 1173). The conditions noted are these: OD600, 24 h, higher = more signal, called active from +8 up or from −8 down.
Assay [3] is described as follows: MM1S myeloma cell viability, profiling panel, resazurin fluorescence, basal, 24 h, PK04 Diversity Set (AID 1174).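 Note: MM1S multiple myeloma cell line; test concentration not given here.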 The conditions noted are these: higher = more signal, called active from +8 up or from −8 down.
In assay [4] the target is Dihydroorotate dehydrogenase (quinone), mitochondrial (Plasmodium falciparum (isolate 3D7)) (UniProt Q08210). Kind of assay: PfDHODH enzyme inhibitors, primary screen, biochemical, C-terminal His tag, absorbance 600 nm (AID 1175).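 Note: recombinant parasite enzyme with a five histidine tag at its C terminus; test concentration not given here.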 The conditions noted are these: DCIP absorbance 600 nm, higher = more signal, called active from +8 up or from −8 down.
Dihydroorotate dehydrogenase (quinone), mitochondrial (Plasmodium falciparum (isolate 3D7)), sequence (Q08210 whole entry, looked up): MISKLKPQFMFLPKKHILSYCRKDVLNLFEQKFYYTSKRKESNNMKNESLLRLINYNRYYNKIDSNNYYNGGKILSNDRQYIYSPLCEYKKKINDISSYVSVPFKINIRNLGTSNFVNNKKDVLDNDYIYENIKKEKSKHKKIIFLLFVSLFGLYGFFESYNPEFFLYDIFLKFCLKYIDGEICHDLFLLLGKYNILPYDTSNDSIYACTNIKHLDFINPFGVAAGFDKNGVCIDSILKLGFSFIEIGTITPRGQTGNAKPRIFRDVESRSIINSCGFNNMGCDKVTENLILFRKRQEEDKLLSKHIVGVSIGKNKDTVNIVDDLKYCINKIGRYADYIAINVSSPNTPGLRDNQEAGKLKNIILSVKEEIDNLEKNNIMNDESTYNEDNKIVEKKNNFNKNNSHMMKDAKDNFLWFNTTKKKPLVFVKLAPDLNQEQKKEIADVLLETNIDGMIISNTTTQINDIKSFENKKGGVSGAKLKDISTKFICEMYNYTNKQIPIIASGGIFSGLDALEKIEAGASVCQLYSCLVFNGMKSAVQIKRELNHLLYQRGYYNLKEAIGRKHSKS
Assay [5] can be described thus: P. aeruginosa biofilm formation inhibitors, primary screen, strain PAO1, LB-PBS medium, absorbance 600 nm (AID 1176). Note: test concentration not given here. The note with it: P. aeruginosa PAO1 growth/biofilm, A600, 12 h; higher = more signal.
Assay [6] in a line: S. cerevisiae RM11-1a growth modifiers, primary screen, strain RM11-1a, OD600, basal, 24 h (AID 1177).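 Note: cultures grown under basal conditions with no added stressor; test concentration not given here.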 The note with it: OD600, 24 h, higher = more signal, called active from +8 up or from −8 down.
The nature of assay [7]: E. coli acrAB mutant growth effects, primary screen, E. coli filamentation inducers, strain DRC39, OD650, 24 h (AID 1178).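 Note: growth measured as culture turbidity by optical density at 650 nm; test concentration not given here.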 The conditions noted are these: higher = more signal, called active from +8 up or from −8 down.
Assay [8] can be described thus: E. coli acrAB mutant growth effects, primary screen, E. coli filamentation inducers, strain DRC39, OD650, 48 h (AID 1179).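 Note: screen aims at cell division blockers that make cells filament.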 The note with it: E. coli DRC39 delta-acrAB growth, higher = more signal, called active from +8 up or from −8 down.
Assay [9] in a line: RPMI8226 myeloma cell viability, profiling panel, resazurin fluorescence, basal, 24 h, PK04 Diversity Set (AID 1180).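 Note: RPMI8826 multiple myeloma cell line at 5000 cells per well; test concentration not given here.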 The note with it: higher = more signal.
Assay [10] has as its target E3 ubiquitin-protein ligase XIAP (Homo sapiens) (UniProt P98170). Kind of assay: XIAP binders, primary screen, biophysical, small-molecule microarray, fluorescence 635 nm (AID 1181).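 Note: score merges 667 nm emission and signal to noise over triplicate slides.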 The conditions noted are these: small-molecule microarray binding, higher = more signal.

E3 ubiquitin-protein ligase XIAP (Homo sapiens), sequence (P98170 whole entry, looked up): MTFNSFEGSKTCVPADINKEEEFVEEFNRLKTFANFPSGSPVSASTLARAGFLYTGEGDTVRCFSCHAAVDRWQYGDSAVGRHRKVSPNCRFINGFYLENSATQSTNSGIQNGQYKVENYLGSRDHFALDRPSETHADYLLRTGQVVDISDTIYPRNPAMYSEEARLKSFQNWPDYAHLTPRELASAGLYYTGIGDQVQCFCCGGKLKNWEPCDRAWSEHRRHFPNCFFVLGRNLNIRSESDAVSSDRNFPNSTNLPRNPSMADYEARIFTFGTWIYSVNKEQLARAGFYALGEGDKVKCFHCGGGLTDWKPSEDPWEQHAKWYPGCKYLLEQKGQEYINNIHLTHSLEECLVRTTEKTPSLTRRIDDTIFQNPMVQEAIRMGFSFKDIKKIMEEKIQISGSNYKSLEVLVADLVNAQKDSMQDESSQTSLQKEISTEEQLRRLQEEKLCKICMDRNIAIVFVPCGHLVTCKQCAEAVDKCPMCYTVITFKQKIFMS

For `CN(C)C(=O)[C@@]1(Cc2ccccc2CN=[N+]=[N-])N=C(c2ccc(OCCCO)cc2)O[C@H]1c1ccccc1`, the z-score in assay [1] was 0.0128; in assay [2] it was 1.11 (inactive); in assay [3], -1.82 (inactive); in [5] it was 0.41 (inactive); in assay [6], 1.39 (inactive); in assay [7], 0.316 (inactive). Further, the z-score in assay [8] was 0.0743 (inactive); in assay [9] it was -3.38. The values for the composite z-score in assay [4] and in [10] were 1.12 (inactive) and -0.0118, respectively.

Consider `CC(CO)N1C(=O)[C@@H]2C3C(=O)OCCC/C=C\[C@H]3OC23C=CCN(c2ccc4ccccc4c2)C(=O)[C@@H]13` (stereo not given in full), for which the z-score in [1] was -0.757; in assay [2] it was -0.55 (inactive); in assay [3], -0.208 (inactive); in assay [5] it was -0.456 (inactive); in assay [6], 0.179 (inactive); in assay [7] it was 0.162 (inactive). Also, the values for the z-score in assay [8] and in assay [9] were 0.703 (inactive) and -0.0216, respectively. For the same molecule, the composite z-score is 0.575 (inactive) in assay [4] and -0.0989 in assay [10].

With `CC(C)C[C@@H]1NC(=O)[C@H]2C[C@@H](C(=O)NCCCCCCN)[C@@H](c3ccc(O)cc3)N2C1=O`, the z-score in [1] was -0.632; in [2], -0.134 (inactive); in [3], -0.403 (inactive); in assay [5] it was -0.226 (inactive); in [6] it was -0.459 (inactive); in assay [7], -0.396 (inactive). In addition, the z-score in [8] is -0.975 (inactive); in [9], -0.299. Besides, the composite z-score is 0.0444 (inactive) in [4] and -0.338 in assay [10].

`[N-]=[N+]=Nc1ccccc1C[C@]1(C(N)=O)N=C(c2ccc(OCCCO)cc2)O[C@H]1c1ccccc1`: the z-score in assay [1] was 0.329; in assay [2] it was -0.936 (inactive); in [3], -1.02 (inactive); in assay [5], 1.16 (inactive); in [6], 1.33 (inactive); in assay [7], 0.0314 (inactive). Also, the z-score in [8] was -0.665 (inactive); in [9] it was -1.03. Moreover, the results for the composite z-score in assay [4] and in [10] were 0.667 (inactive) and -0.108, respectively.

With `C=CCOC(=O)[C@H]1[C@@H]2C(=O)O[C@@H](c3ccccc3)[C@@H](c3ccccc3)N2[C@@H](c2ccc(OCCOC(=O)[C@H]3C[C@H]4C(=O)N5CCC[C@H]5C(=O)N4[C@H]3c3ccc(O)cc3)cc2)[C@]12C(=O)Nc1ccc(I)cc12`, the z-score in assay [1] was -0.495; in [2], -1.03 (inactive); in assay [3], -0.941 (inactive); in [5] it was 2.43 (inactive); in assay [6], -0.632 (inactive); in assay [7], -0.651 (inactive). Further, the z-score in [8] is -1.05 (inactive); in [9], -0.215. Also, the composite z-score is -1.73 (inactive) in assay [4] and 2.8 in assay [10].

Regarding `CCCCC(O)C1C=CC2C(=O)N(c3ccccc3)C(=O)C2N1Nc1ccccc1F` (stereo not given), the z-score in assay [1] is -0.8; in assay [2], -0.42 (inactive); in [3] it was -0.459 (inactive); in assay [5], 1.14 (inactive); in assay [6], -0.182 (inactive); in [7], -0.221 (inactive). Also, the results for the z-score in [8] and in assay [9] were 0.128 (inactive) and -0.786, respectively. Further, the composite z-score in assay [4] is -0.365 (inactive); in assay [10], 0.691.

`[N-]=[N+]=NCc1ccccc1[C@H]1OC(c2ccc(OCCCO)cc2)=N[C@@]1(Cc1ccccc1)C(=O)NCc1ccccc1`: the z-score is 0.294 in assay [1]; -0.223 (inactive) in assay [2]; -0.666 (inactive) in assay [3]; 0.702 (inactive) in assay [5]; 0.747 (inactive) in assay [6]; 0.431 (inactive) in assay [7]. Also, the z-score in assay [8] was 0.0009 (inactive); in [9], -0.34. The results for the composite z-score in assay [4] and in assay [10] were -0.407 (inactive) and 0.58, respectively.

`COCCCN1C(=O)[C@@]2(c3ccc([N+](=O)[O-])cc3)CC(=O)N(C3CCCCC3)[C@@H]2c2ccc(CO)cc21`: the z-score was -0.207 in assay [1]; 1.12 (inactive) in [2]; -0.559 (inactive) in assay [3]; 0.158 (inactive) in assay [5]; 0.0091 (inactive) in assay [6]; -0.0215 (inactive) in [7]. Moreover, the figures for the z-score in assay [8] and in assay [9] were -0.13 (inactive) and -0.837, respectively. Also, the composite z-score in assay [4] was -26.4 (active); in [10] it was -0.37.

With `CCOC(=O)C[C@H]1[C@H](OC(=O)c2cc3ccccc3oc2=O)[C@@H](NC(=O)C2CCCCC2)c2cc(OCCCO)ccc2N1C(=O)c1ccccc1`, the z-score was -0.687 in assay [1]; -0.797 (inactive) in assay [2]; 0.0797 (inactive) in assay [3]; -0.259 (inactive) in [5]; -0.403 (inactive) in assay [6]; 1.65 (inactive) in assay [7]. Further, the z-score is 0.612 (inactive) in [8] and 0.285 in [9]. In addition, the composite z-score is -2.85 (inactive) in assay [4] and -0.214 in [10].

Turning to `CCOC(=O)[C@H]1CC=C2CC1C(=O)N1CCC[C@@H]1[C@@H]2O[Si](C)(C)C(C)(C)C` (stereo not given in full), the z-score in assay [1] is 0.706; in assay [2], -14.4 (active); in assay [3] it was 0.425 (inactive); in assay [5], 0.543 (inactive); in assay [6], -0.335 (inactive); in assay [7], 0.665 (inactive). The z-score in assay [8] is -0.17 (inactive); in assay [9] it was 1.04. Further, the composite z-score in assay [4] is -0.458 (inactive); in assay [10], -0.167.

In the case of `O=C1[C@H]2C=C(Br)[C@H](C[C@@H]2c2ccccc2)[C@@]12CO2`, the z-score in assay [1] is -0.25; in assay [2], -7.98 (inactive); in assay [3], -0.727 (inactive); in assay [5], -0.14 (inactive); in [6], -0.13 (inactive); in assay [7] it was -1.29 (inactive). In addition, the z-score in [8] was -1.58 (inactive); in assay [9], -0.579. The composite z-score in assay [4] was 0.402 (inactive); in assay [10], -0.228.

For the molecule `COc1ccc(CCNC(=O)[C@@]2(Sc3ccc(C)cc3)CC(=O)N(C3CCCCC3)[C@@H]2c2ccc(CO)cc2I)cc1`, the z-score in assay [1] is 0.594; in assay [2], 0.0658 (inactive); in [3], 0.175 (inactive); in assay [5] it was 1.34 (inactive); in assay [6] it was -0.382 (inactive); in assay [7] it was 0.258 (inactive). For the same molecule, the z-score in assay [8] was 0.238 (inactive); in [9] it was -1.2. In addition, the composite z-score was 0.43 (inactive) in assay [4] and -0.276 in assay [10].

Regarding `COCCOC(=O)N1C(=O)[C@@]2(c3cc(C#Cc4ccc(OC)cc4)ccc31)[C@H](c1ccc(O)cc1)N1[C@H](c3ccccc3)[C@H](c3ccccc3)OC(=O)[C@H]1[C@@H]2C(=O)NC[C@H](O)c1ccccc1`, the z-score in assay [1] was -0.372; in [2], 0.895 (inactive); in [3], -0.5 (inactive); in [5], 0.429 (inactive); in [6] it was 0.95 (inactive); in assay [7], 0.351 (inactive). Besides, the z-score is -0.206 (inactive) in assay [8] and -0.573 in [9]. In addition, the composite z-score in assay [4] is 1.49 (inactive); in [10] it was -0.296.
